The nature of assay [1]: A549 cell viability effects, profiling panel, calcein-AM fluorescence, 48 h, basal (AID 1162). To be noted: higher = more signal.
Assay [2] in a line: adipocyte viability effects, profiling panel, cell-based, 3T3-L1 adipocytes, calcein-AM fluorescence, 48 h, basal (AID 1163). The conditions noted are these: 3T3-L1 adipocytes viability, higher = more signal.
Assay [3] in a line: HepG2 cell viability effects, profiling panel, calcein-AM fluorescence, 48 h, basal (AID 1164). The conditions noted are these: higher = more signal.
A short description of assay [4]: MM1S cell viability effects, profiling panel, calcein-AM fluorescence, 48 h, basal (AID 1165).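 Note: viability of MM1S multiple myeloma cells under basal unstimulated conditions.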 To be noted: higher = more signal.
Assay [5] is described as follows: basal RPMI8226 viability, no added stimulus, profiling panel, cell-based, calcein-AM fluorescence, 48 h, PK04 Diversity Set (AID 1166).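 Note: cells grown under basal conditions without added stimulus.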 The conditions noted are these: RPMI8226 myeloma viability, higher = more signal.
A short description of assay [6]: basal HepG2 mitochondrial membrane potential changes, profiling panel, cell-based, JC-1 fluorescence, 24 h, 100 nL compound (AID 1167). The conditions noted are these: higher = more signal.
Assay [7] can be described thus: basal 3T3-L1 adipocyte mitochondrial potential changes, profiling panel, cell-based, JC-1 fluorescence, 3T3-L1 adipocytes, 24 h, 100 nL compound (AID 1168). The conditions noted are these: JC-1 mitochondrial fluorescence, higher = more signal, called active from +8 up or from −8 down.
Assay [8] can be described thus: basal RPMI8226 mitochondrial membrane potential changes, profiling panel, cell-based, JC-1 fluorescence, 24 h, 100 nL compound (AID 1169). The conditions noted are these: RPMI8226 myeloma, JC-1 mitochondrial potential fluorescence, higher = more signal.
A short description of assay [9]: basal MM1S mitochondrial membrane potential changes, profiling panel, cell-based, JC-1 fluorescence, 24 h, 100 nL compound (AID 1170). The conditions noted are these: higher = more signal.
Assay [10] is described as follows: A549 lung cancer cell viability effects, profiling panel, resazurin fluorescence, 24 h, PK04 Diversity Set (AID 1171). The conditions noted are these: higher = more signal, called active from +8 up or from −8 down.

Each structure is given as a SMILES string. Calls of active or inactive are those of the source.
Note: test concentration not given here.

Turning to `CCCCC(=C=CC[C@H](O)c1ccccc1OCCO)C[C@H](O)c1ccccn1`, the z-score in assay [1] is 0.747; in assay [2] it was -0.547; in assay [3] it was 1.04; in [4] it was 0.7; in assay [5] it was -0.327; in assay [6], 0.21. For the same molecule, the z-score in [7] is 0.589 (inactive); in assay [8] it was -0.45; in assay [9] it was -1.14; in assay [10], 0.412 (inactive).
`CN(C)C(=O)[C@]1(Cc2ccccc2N=[N+]=[N-])N=C(c2ccc(OCCCO)cc2)O[C@@H]1c1ccccc1CN=[N+]=[N-]`: the z-score in assay [1] is -0.409; in [2], 1.01; in assay [3], -0.386; in assay [4], -2.39; in assay [5], -3.03; in [6] it was 0.38. In addition, the z-score in [7] was -0.286 (inactive); in [8], -0.992; in assay [9] it was -1.09; in assay [10], 1.59 (inactive).
Turning to `CCCN1C(=O)[C@@]2(Cc3ccccc3)N=C(c3ccc(OCCCO)cc3)O[C@H]2c2ccccc21`, the z-score in assay [1] was -1.54; in [2] it was 0.778; in assay [3], -1.7; in assay [4], -2.34; in assay [5] it was -4.32; in assay [6], -0.214. Moreover, the z-score was 1.18 (inactive) in assay [7], -1.27 in [8], -0.647 in [9] and -0.232 (inactive) in assay [10].
With `COCCOC(=O)N1C(=O)[C@@]2(c3cc(C#Cc4ccc(OC)cc4)ccc31)[C@H](C(N)=O)[C@H]1C(=O)O[C@H](c3ccccc3)[C@H](c3ccccc3)N1[C@@H]2c1ccc(OCCO)cc1`, the z-score was -1.42 in [1]; 0.879 in assay [2]; -0.656 in [3]; -1.79 in assay [4]; -2.31 in assay [5]; -1.59 in assay [6]. Besides, the z-score in assay [7] is 2.52 (inactive); in assay [8], -0.57; in [9], -1.39; in assay [10], 0.676 (inactive).
Consider `COCCCNC(=O)[C@@]1(Cc2ccccc2CN=[N+]=[N-])N=C(c2ccc(OCCCO)cc2)O[C@H]1c1ccccc1N=[N+]=[N-]`, for which the z-score is -0.121 in assay [1]; -0.0406 in [2]; 0.35 in assay [3]; -1.34 in assay [4]; -3.87 in [5]; 1.36 in [6]. Further, the z-score in assay [7] is 1.98 (inactive); in assay [8], -1.06; in [9], -0.156; in assay [10], -1.47 (inactive).
As for `COCCOC(=O)N1C(=O)[C@@]2(c3cc(C#CCNC(N)=O)ccc31)[C@H](C(=O)N1CCCCCCC1)[C@H]1C(=O)O[C@H](c3ccccc3)[C@H](c3ccccc3)N1[C@@H]2c1ccc(OCCO)cc1`, the z-score in [1] is 0.626; in [2] it was 0.636; in assay [3] it was 1.46; in assay [4], 0.246; in [5], 1.01; in assay [6], -1.47. The z-score was -2.15 (inactive) in assay [7], -0.764 in assay [8], -1.75 in assay [9] and -0.619 (inactive) in assay [10].
Regarding `COc1ccc([Si](C)(C)[C@@H]2[C@@H](CCO)O[C@]3(C(=O)N(Cc4ccccc4)c4ccc(N5C(=O)COc6ccccc65)cc43)[C@H]2C)cc1`, the z-score in assay [1] is -1.4; in assay [2], 0.155; in [3], -1.08; in [4] it was -2.24; in assay [5], -0.0589; in assay [6], 0.102. The z-score in assay [7] was 0.222 (inactive); in assay [8] it was -0.741; in assay [9], -0.857; in [10] it was -0.177 (inactive).
Take `CC(C)=CCCC(C)=CC(O)C1C=CC2C(=O)N(c3ccccc3)C(=O)C2N1Nc1ccc([N+](=O)[O-])cc1` (stereo not given): the z-score in assay [1] was -0.498; in assay [2], 0.701; in [3] it was -0.0971; in [4] it was -1.2; in [5] it was -0.186; in [6], -1.07. In addition, the z-score was -1.44 (inactive) in assay [7], 0.417 in assay [8], 1.41 in [9] and -0.214 (inactive) in assay [10].
In the case of `COC(=O)[C@@]1(Cc2ccc(OC)cc2)[C@H]2c3cc(C(=O)N(C)C)n(Cc4cc(F)c(F)c(F)c4)c3C[C@H]2CN1C(=O)c1ccccc1`, the z-score was -1.81 in assay [1]; 0.745 in assay [2]; -0.909 in assay [3]; -1.59 in assay [4]; -2.93 in assay [5]; 3.22 in assay [6]. The z-score was -0.149 (inactive) in [7], -0.863 in [8], -0.971 in assay [9] and -1.48 (inactive) in [10].
For the molecule `O=C1N(CCS(=O)(=O)c2ccccc2)Cc2ccccc2C[C@@]12COC(c1ccc(OCCCO)cc1)=N2`, the z-score was -0.696 in assay [1]; 0.643 in assay [2]; 1.13 in assay [3]; -2.84 in assay [4]; -1.53 in assay [5]; -1.08 in assay [6]. Besides, the z-score was 0.0146 (inactive) in assay [7], -1.03 in [8], -2.13 in assay [9] and -3.42 (inactive) in [10].
On to `CCOC(=O)C[C@H]1[C@H](OC(=O)c2ccccc2-c2ccccc2)[C@@H](NC(=O)c2ccccc2)c2cc(OCCCO)ccc2N1C(=O)Cc1ccc(OC)cc1`, for which the z-score in assay [1] was 1.29; in assay [2] it was 0.182; in assay [3] it was 0.144; in [4], -0.128; in assay [5], 0.206; in assay [6] it was 1.02. Besides, the z-score in assay [7] is -0.387 (inactive); in assay [8], -1.04; in assay [9] it was 0.277; in assay [10] it was 0.995 (inactive).
In the case of `C=CCC(OC(C)=O)[C@@H]1[C@@H](N(Cc2cccc3ccccc23)C(=O)Cc2ccc(F)cc2)c2cc(OCCCO)ccc2N1C(=O)Cc1ccc(OC)cc1` (stereo not given in full), the z-score is 1.34 in assay [1]; 1.88 in [2]; 0.99 in assay [3]; 0.827 in [4]; 0.762 in assay [5]; 2.26 in assay [6]. The z-score was 0.527 (inactive) in assay [7], 0.183 in assay [8], -0.0319 in assay [9] and 0.641 (inactive) in assay [10].
Regarding `OCCCC1=CC(c2cccs2)N(Cc2cccc(OC(F)(F)F)c2)CC1` (stereo not given), the z-score in [1] is -0.686; in assay [2], -0.777; in [3], -1.13; in [4] it was -3.3; in assay [5] it was -3.79; in [6], -1.24. Moreover, the z-score is -1.13 (inactive) in [7], -0.733 in assay [8], 0.478 in assay [9] and 0.397 (inactive) in [10].
Take `COC(=O)C(CC#Cc1ccc2c(c1)[C@]1(C(=O)N2)[C@H](c2ccccc2OCCO)N2[C@H](c3ccccc3)[C@H](c3ccccc3)OC(=O)[C@H]2[C@@H]1C(=O)Nc1nc2ccccc2s1)C(=O)OC`: the z-score in [1] was 0.689; in assay [2] it was 1.15; in assay [3], 0.755; in [4], -3.33; in assay [5], -1.74; in assay [6], -2.74. Further, the z-score was -0.00705 (inactive) in assay [7], -0.905 in assay [8], -0.548 in assay [9] and -0.203 (inactive) in assay [10].
As for `CO[C@H]1O[C@H](CO)[C@@H](OC(=O)Nc2cccc(F)c2)[C@H](OC(=O)Nc2ccc3c(c2)OCO3)[C@H]1OC(=O)Nc1ccc2c(c1)OCO2`, the z-score was -0.598 in assay [1]; 0.424 in assay [2]; -1.86 in assay [3]; -1.17 in assay [4]; -2.11 in assay [5]; -0.216 in assay [6]. The z-score in assay [7] was 0.712 (inactive); in assay [8], -0.313; in assay [9], -0.0179; in [10], -1.14 (inactive).

(Values after PubChem BioAssay.)
